According to PubChem BioAssay (EPA / NIEHS):
Several values for one entry are separate records, joined by “and”; a condition that tells them apart may be missing. Equal values may be shown once. Results filed as inconclusive are left out. Activity calls are given as the source filed them. How the source made its calls: active means hit-call score of the fitted dose curve at least 0.9, where 1 is the maximum; inconclusive means response in the unintended direction; inactive means score below 0.9.

Experiments:
[1] = molecular target: rat Adrenergic, Alpha 1, Non-selective Receptor (Adra1), Adra1a (gene 29412) (UniProt P43140); test: NVS_GPCR_rAdra1_NonSelective: NovaScreen (NVS) G Protein-Coupled Receptor Assay for rat Adrenergic, Alpha 1, Non-selective Receptor (Adra1) (AID 2283289)
rat Adrenergic, Alpha 1, Non-selective Receptor (Adra1), Adra1a (gene 29412), sequence (P43140 whole entry, looked up): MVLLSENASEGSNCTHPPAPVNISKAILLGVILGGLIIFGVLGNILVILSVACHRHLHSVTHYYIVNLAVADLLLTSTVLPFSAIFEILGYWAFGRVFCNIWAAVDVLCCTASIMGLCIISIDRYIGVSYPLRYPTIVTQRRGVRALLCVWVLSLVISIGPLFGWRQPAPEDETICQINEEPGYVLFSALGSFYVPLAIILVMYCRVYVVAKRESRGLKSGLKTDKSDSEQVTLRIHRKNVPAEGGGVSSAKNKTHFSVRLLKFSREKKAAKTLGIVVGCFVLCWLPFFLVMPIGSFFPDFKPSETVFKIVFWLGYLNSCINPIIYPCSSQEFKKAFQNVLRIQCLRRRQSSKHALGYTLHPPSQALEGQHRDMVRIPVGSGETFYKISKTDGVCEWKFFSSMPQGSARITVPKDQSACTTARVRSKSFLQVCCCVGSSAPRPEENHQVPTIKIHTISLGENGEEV
Procedure, shortened: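 Rat forebrain membranes; radioligand displacement read by filter-based scintillation counting 1 h after dosing. Primary screen in duplicate at 25 uM; hits (e.g. ≥30% inhibition) rerun as concentration–response to 50 uM max. Fitted versus DMSO.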

[2] = molecular target: human Opioid Receptor Mu (Opiate Mu), OPRM1 (gene 4988) (UniProt P35372); test: NVS_GPCR_hOpiate_mu: NovaScreen (NVS) G Protein-Coupled Receptor Assay for human Opioid Receptor Mu (Opiate Mu) (AID 2283290);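 further: hits lower bound tracer signal versus DMSO meaning displacement of the ligand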
human Opioid Receptor Mu (Opiate Mu), OPRM1 (gene 4988), sequence (P35372 whole entry, looked up): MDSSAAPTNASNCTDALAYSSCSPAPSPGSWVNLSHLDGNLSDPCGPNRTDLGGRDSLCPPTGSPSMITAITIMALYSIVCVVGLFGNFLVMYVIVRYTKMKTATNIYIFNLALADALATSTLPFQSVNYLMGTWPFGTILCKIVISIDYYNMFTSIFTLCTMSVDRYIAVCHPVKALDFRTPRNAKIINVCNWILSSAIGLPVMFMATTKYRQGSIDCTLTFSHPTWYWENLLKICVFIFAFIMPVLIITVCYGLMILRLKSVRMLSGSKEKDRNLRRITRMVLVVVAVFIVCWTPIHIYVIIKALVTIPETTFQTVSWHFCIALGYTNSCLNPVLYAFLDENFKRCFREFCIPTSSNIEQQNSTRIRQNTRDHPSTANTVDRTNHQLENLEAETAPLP
Procedure, shortened: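 Cell-free radioligand binding to membranes from CHO cells expressing the receptor; bound tracer measured by filter-based scintillation counting 2.5 hours after dosing. Loss of signal versus DMSO baseline reflects displacement; primary screen at 25 uM in duplicate, actives followed up in concentration series.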

[3] = molecular target: Metabotropic glutamate receptor 1 (Rattus norvegicus) (UniProt P23385); test: NVS_GPCR_rmMGluR1: NovaScreen (NVS) G Protein-Coupled Receptor Assay for rat Glutamate Metabotropic Receptor 1 (MGluR1) (AID 2283305)
Metabotropic glutamate receptor 1 (Rattus norvegicus), sequence (P23385 whole entry, looked up): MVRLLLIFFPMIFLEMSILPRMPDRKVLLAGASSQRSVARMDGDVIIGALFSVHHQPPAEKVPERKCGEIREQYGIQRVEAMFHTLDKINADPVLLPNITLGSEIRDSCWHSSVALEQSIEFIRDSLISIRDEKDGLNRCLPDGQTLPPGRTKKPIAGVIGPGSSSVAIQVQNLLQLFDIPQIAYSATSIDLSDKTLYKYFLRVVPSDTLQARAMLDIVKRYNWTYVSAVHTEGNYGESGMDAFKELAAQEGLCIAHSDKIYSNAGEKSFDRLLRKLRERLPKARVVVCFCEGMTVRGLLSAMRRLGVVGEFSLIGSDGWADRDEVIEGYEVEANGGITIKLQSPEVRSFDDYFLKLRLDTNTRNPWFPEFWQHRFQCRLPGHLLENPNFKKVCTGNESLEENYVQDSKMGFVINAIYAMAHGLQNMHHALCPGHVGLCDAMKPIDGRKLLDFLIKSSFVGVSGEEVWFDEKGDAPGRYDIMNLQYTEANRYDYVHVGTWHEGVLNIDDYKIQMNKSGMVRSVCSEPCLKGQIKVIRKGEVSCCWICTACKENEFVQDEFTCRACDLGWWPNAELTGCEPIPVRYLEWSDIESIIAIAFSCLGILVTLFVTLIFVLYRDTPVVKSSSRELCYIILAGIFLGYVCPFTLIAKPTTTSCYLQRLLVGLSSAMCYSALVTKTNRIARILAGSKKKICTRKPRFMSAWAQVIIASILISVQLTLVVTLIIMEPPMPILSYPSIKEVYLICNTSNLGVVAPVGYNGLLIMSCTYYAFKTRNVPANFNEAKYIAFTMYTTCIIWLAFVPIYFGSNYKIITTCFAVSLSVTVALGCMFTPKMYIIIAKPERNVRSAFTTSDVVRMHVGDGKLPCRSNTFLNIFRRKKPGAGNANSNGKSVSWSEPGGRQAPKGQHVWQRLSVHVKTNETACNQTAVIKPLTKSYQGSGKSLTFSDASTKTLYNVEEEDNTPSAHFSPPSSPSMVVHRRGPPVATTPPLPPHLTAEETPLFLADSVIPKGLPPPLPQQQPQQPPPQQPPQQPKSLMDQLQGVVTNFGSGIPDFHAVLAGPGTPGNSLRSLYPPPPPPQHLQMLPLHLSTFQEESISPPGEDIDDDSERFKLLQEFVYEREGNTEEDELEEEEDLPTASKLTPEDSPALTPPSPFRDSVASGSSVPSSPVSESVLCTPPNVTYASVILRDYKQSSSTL
Procedure, shortened: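 Rat cerebellum membrane preparation, radioligand displacement binding read by filter-based scintillation counting 1 hour after dosing. Initial duplicate single-point screen at 25 uM, then concentration-response up to 50 uM; loss of signal versus DMSO baseline scored.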

[4] = molecular target: rat Neurotensin Receptor (NTS), Ntsr1 (gene 366274) (UniProt P20789); test: NVS_GPCR_rNTS: NovaScreen (NVS) G Protein-Coupled Receptor Assay for rat Neurotensin Receptor (NTS) (AID 2283308)
rat Neurotensin Receptor (NTS), Ntsr1 (gene 366274), sequence (P20789 whole entry, looked up): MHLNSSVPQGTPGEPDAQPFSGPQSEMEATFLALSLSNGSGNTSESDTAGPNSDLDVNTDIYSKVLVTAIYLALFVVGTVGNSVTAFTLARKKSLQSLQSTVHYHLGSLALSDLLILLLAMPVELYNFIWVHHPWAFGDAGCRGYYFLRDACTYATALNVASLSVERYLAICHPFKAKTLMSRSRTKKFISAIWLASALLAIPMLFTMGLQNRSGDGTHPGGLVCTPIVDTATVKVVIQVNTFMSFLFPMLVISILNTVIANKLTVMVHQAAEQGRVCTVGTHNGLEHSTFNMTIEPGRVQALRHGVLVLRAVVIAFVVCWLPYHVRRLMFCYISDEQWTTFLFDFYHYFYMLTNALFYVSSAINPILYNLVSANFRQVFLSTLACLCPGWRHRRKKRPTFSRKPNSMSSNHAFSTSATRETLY
Procedure, shortened: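 Rat forebrain membranes; radioligand binding with competitive displacement, read by filter-based scintillation counting 1 h after dosing. Primary screen in duplicate at 25 uM; actives (e.g., 30% inhibition) rerun in concentration-response up to 50 uM, loss-of-signal versus DMSO.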

[5] = molecular target: rat Histamine Receptor (H3), Hrh3 (gene 85268) (UniProt Q9QYN8); test: NVS_GPCR_rH3: NovaScreen (NVS) G Protein-Coupled Receptor Assay for rat Histamine Receptor (H3) (AID 2283303)
rat Histamine Receptor (H3), Hrh3 (gene 85268), sequence (Q9QYN8 whole entry, looked up): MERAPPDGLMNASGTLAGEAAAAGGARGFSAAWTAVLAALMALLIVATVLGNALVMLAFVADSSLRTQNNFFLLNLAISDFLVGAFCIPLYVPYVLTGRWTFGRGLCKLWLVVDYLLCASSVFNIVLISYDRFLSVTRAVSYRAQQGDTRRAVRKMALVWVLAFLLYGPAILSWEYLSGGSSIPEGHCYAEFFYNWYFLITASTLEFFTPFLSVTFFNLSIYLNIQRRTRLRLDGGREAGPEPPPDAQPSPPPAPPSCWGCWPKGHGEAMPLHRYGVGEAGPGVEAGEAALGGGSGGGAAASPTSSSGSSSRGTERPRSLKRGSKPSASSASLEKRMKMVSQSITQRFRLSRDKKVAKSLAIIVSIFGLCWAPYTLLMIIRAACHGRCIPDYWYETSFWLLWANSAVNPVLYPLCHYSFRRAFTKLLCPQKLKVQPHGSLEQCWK
Procedure, shortened: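 Rat forebrain membranes incubated 1 h with compound; radioligand displacement measured by filter-based scintillation counting. Single-concentration duplicates at 25 µM, then concentration-response up to 50 µM, relative to DMSO.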

Adra2b (gene 24174) = Adra2b (gene 24174) (UniProt P19328); test: NVS_GPCR_rmAdra2B: NovaScreen (NVS) G Protein-Coupled Receptor Assay for hybird cells Adrenergic, Alpha 2B Receptor (Adra2B) (AID 2283306)
Adra2b (gene 24174), sequence (P19328 whole entry, looked up): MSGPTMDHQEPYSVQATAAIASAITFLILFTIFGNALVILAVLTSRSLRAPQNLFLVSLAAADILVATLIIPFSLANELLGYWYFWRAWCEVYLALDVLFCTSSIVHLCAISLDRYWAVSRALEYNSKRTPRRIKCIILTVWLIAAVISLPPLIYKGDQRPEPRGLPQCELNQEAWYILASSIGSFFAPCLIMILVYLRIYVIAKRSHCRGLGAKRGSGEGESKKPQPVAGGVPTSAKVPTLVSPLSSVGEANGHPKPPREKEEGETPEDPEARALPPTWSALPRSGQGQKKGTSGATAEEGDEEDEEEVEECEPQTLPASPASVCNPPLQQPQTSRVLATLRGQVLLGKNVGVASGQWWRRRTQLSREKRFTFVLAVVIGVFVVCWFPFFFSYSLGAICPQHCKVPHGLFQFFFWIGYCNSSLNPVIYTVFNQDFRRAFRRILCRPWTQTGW
Procedure, shortened: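 Radioligand filter-binding assay on membrane proteins from neuroglioma/blastoma hybrid cells (rodent), 1 h after dosing; scintillation counting, loss of signal vs DMSO. Primary screen in duplicate at 25 uM, actives then run in concentration series.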

[6] = molecular target: rat Glutamate Metabotropic Receptor 5 (MGluR5), Grm5 (gene 24418) (UniProt P31424); test: NVS_GPCR_rmMGluR5: NovaScreen (NVS) G Protein-Coupled Receptor Assay for rat Glutamate Metabotropic Receptor 5 (MGluR5) (AID 2283307)
Procedure, shortened: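 Rat whole-brain membrane preparation; filter-based radioligand binding read by scintillation counting, 1.5 h after dosing. Single-point screen at 25 uM in duplicate; hits over threshold (e.g. 30% inhibition) retested in concentration-response up to 50 uM; loss of signal vs DMSO.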

[7] = system: rabbit Platelet Activating Factor Receptor (PAF), gene 100354046; test: NVS_GPCR_rabPAF: NovaScreen (NVS) G Protein-Coupled Receptor Assay for rabbit Platelet Activating Factor Receptor (PAF) (AID 2283287)
Procedure, shortened: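 Rabbit platelet membrane preparation; radioligand displacement read by filter-based scintillation counting 1 h after dosing, loss of signal versus DMSO. Primary screen in duplicate at 25 uM, actives followed up in concentration series.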

[8] = molecular target: guinea pig Bradykinin Receptor B2 (BK2), BDKRB2 (gene 100135486) (UniProt O70526); test: NVS_GPCR_gBK2: NovaScreen (NVS) G Protein-Coupled Receptor Assay for guinea pig Bradykinin Receptor B2 (BK2) (AID 2283292)
guinea pig Bradykinin Receptor B2 (BK2), BDKRB2 (gene 100135486), sequence (O70526 whole entry, looked up): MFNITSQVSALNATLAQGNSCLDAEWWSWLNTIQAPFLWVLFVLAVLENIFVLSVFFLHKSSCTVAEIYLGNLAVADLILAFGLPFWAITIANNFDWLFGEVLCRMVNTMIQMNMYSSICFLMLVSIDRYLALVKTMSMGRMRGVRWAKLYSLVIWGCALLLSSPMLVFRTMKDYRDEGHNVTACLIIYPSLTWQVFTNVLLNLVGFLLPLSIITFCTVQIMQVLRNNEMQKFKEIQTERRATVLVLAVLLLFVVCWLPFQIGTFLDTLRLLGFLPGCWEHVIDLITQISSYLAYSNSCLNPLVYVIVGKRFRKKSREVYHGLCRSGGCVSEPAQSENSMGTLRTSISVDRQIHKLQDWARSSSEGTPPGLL
Procedure, shortened: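 Radioligand displacement on guinea pig ileum membranes for 1 h, read by filter-based scintillation counting; loss of signal relative to DMSO. Compounds were screened in duplicate at 25 uM, and those passing the threshold were retested in concentration-response up to 50 uM.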

[9] = molecular target: guinea pig Serotonin, 5-Hydroxytryptamine Receptor 4 (5HT4), HTR4 (gene 100135548) (UniProt O70528); test: NVS_GPCR_g5HT4: NovaScreen (NVS) G Protein-Coupled Receptor Assay for guinea pig Serotonin, 5-Hydroxytryptamine Receptor 4 (5HT4) (AID 2283294)
guinea pig Serotonin, 5-Hydroxytryptamine Receptor 4 (5HT4), HTR4 (gene 100135548), sequence (O70528 whole entry, looked up): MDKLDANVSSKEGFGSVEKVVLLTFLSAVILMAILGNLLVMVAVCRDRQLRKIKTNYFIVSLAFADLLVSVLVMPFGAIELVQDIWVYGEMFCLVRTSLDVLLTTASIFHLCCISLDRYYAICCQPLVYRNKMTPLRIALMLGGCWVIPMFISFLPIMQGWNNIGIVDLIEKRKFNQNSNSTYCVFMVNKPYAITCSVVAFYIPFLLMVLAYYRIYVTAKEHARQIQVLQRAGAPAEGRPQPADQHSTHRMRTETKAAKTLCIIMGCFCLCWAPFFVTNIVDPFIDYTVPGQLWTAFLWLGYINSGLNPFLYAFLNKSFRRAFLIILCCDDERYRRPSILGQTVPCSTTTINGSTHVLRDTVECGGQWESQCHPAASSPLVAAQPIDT
Procedure, shortened: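 Guinea pig striatal membranes; radioligand competitive displacement, filtration and scintillation counting after 1 h. Primary screen in duplicate at 25 uM; actives then tested in concentration series; loss of binding signal fitted relative to DMSO.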

[10] = system: 5-hydroxytryptamine receptor 2C (pig); test: NVS_GPCR_p5HT2C: NovaScreen (NVS) G Protein-Coupled Receptor Assay for pig Serotonin, 5-Hydroxytryptamine Receptor 2C (5HT2C) (AID 2283288)
Procedure, shortened: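 Pig choroid plexus membranes; radioligand competitive binding, filter-based scintillation counting, read 1 h after dosing. Primary screen in duplicate at 25 uM; actives then run as concentration series; loss of signal versus DMSO baseline.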

[11] = molecular target: rat Adrenergic Receptor, Beta (Adrb), Non-selective Binding, Adrb1 (gene 24925) (UniProt P18090); test: NVS_GPCR_rAdrb_NonSelective: NovaScreen (NVS) G Protein-Coupled Receptor Assay for rat Adrenergic Receptor, Beta (Adrb), Non-selective Binding (AID 2283298)
Procedure, shortened: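 Non-selective beta-adrenergic radioligand binding in rat cortical membranes, 1 h incubation, filter-based scintillation read-out. Primary screen 25 uM in duplicate; hits retested in concentration-response up to 50 uM, DMSO baseline.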

[12] = molecular target: rat Serotonin, 5-Hydroxytryptamine Receptor (5HT), Non-Selective Binding, Htr1a (gene 24473) (UniProt P19327); test: NVS_GPCR_r5HT_NonSelective: NovaScreen (NVS) G Protein-Coupled Receptor Assay for rat Serotonin, 5-Hydroxytryptamine Receptor (5HT), Non-Selective Binding (AID 2283295)
rat Serotonin, 5-Hydroxytryptamine Receptor (5HT), Non-Selective Binding, Htr1a (gene 24473), sequence (P19327 whole entry, looked up): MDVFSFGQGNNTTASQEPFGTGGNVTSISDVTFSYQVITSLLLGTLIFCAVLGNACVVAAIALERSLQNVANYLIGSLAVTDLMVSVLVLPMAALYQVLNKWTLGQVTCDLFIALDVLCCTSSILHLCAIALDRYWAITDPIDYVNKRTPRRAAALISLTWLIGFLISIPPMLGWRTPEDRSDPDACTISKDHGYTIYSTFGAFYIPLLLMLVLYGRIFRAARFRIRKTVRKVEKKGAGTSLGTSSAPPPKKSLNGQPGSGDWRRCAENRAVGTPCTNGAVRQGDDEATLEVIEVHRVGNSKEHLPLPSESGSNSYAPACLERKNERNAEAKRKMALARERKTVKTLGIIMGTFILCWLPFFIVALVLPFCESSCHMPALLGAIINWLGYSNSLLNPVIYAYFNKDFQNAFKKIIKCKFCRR
Procedure, shortened: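 Radioligand displacement on rat cortical membranes, 1 h incubation, filter-based scintillation counting. Primary duplicates at 25 uM, actives retested in concentration series; loss of signal fitted against DMSO as baseline.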

[13] = system: guinea pig Atrionatriuretic Peptide Receptor A (ANPA), gene 100135578; test: NVS_GPCR_gANPA: NovaScreen (NVS) G Protein-Coupled Receptor Assay for guinea pig Atrionatriuretic Peptide Receptor A (ANPA) (AID 2283291)
Procedure, shortened: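 Radioligand binding to guinea pig cerebellar membranes was measured after 1 h by filter-based scintillation counting. Chemicals were tested in duplicate at 25 uM, with hits run in concentration-response to a maximum of 50 uM. Binding loss was fitted against DMSO.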

[14] = molecular target: rat Serotonin, 5-Hydroxytryptamine Receptor 1 (5HT1), Non-Selective Binding, Htr1a (gene 24473) (UniProt P19327); test: NVS_GPCR_r5HT1_NonSelective: NovaScreen (NVS) G Protein-Coupled Receptor Assay for rat Serotonin, 5-Hydroxytryptamine Receptor 1 (5HT1), Non-Selective Binding (AID 2283286)
rat Serotonin, 5-Hydroxytryptamine Receptor 1 (5HT1), Non-Selective Binding, Htr1a (gene 24473), sequence (P19327 whole entry, looked up): as above
Procedure, shortened: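 Rat cortical membranes, radioligand displacement, 1 h incubation, read by filter scintillation. Primary screen in duplicate at 25 uM. Hits (e.g. ≥30% inhibition) went to concentration-response up to 50 uM, fitted as loss of binding versus DMSO.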

What does the source list for `COc1ccc(C(c2ccc(OC)cc2)C(Cl)(Cl)Cl)cc1`?
outcome [1]: inactive; outcome [2]: inactive

`Cc1c(F)c(F)c(COC(=O)C2C(/C=C(\Cl)C(F)(F)F)C2(C)C)c(F)c1F` (stereo unspecified) was tested. Which outcome [1] did it give?
Its outcome is “inactive”.

And the outcome [3]?
Its outcome is “inactive”.

What about the outcome [4] of the same compound?
Its outcome is “inactive”.

What does the source list for `Cc1ccc(-c2c(Cl)nc(C#N)n2S(=O)(=O)N(C)C)cc1`?
AC50 [5]: 5.9 µM (active); AC50 (Adra2b (gene 24174)): 4.08 µM (active)

Which outcome [2] does the source give for `N#CC(CCc1ccc(Cl)cc1)(Cn1cncn1)c1ccccc1` (stereo unspecified) here?
Its outcome is “inactive”.

What about the outcome [5] of the same compound?
Its outcome is “inactive”.

How did the outcome [1] turn out when `CCCCOC(=O)c1ccccc1C(=O)OCCCC` was run?
Its outcome is “inactive”.

And the outcome [6]?
The outcome was “inactive”.

How did the AC50 [7] turn out when `CO/C=C(/C(=O)OC)c1ccccc1Oc1cc(Oc2ccccc2C#N)ncn1` was run?
Its AC50 is 13.9 µM (active) and 15.7 µM (active).

And the outcome [2]?
The outcome was “inactive”.

What about the outcome [8] of the same compound?
Its outcome is “inactive”.

And the outcome [9]?
The outcome was “inactive”.

For `CON(C)C(=O)Nc1ccc(Cl)c(Cl)c1`, which AC50 [10] is on record?
Its AC50 is 25 µM (active).

And the AC50 [9]?
The AC50 was 12.4 µM (active).

And the outcome [11]?
Its outcome is “inactive”.

How did the AC50 (Adra2b (gene 24174)) turn out when `CCON=C(CC)C1=C(O)CC(c2c(C)cc(C)cc2C)CC1=O` (stereo unspecified) was run?
The AC50 was 2.7 µM (active).

How did the outcome [2] turn out when `CS/C(C)=N/OC(=O)N(C)SN(C)C(=O)O/N=C(\C)SC` was run?
Its outcome is “inactive”.

And the outcome [12]?
Its outcome is “inactive”.

What about the AC50 [5] of the same compound?
The AC50 was 2 µM (active).

How did the outcome [12] turn out when `COc1nc(NC(C)C)nc(NC(C)C)n1` was run?
Its outcome is “inactive”.

With `COC(=O)C=C(C)OP(=O)(OC)OC` as the compound, how does the outcome [13] read?
The outcome was “inactive”.

Which results are given for `CCCCNC(=O)OCC#CI`?
outcome [14]: inactive; AC50 [2]: 9.57 µM (active) and 6.68 µM (active); AC50 [9]: 13.7 µM (active) and 25 µM (active); AC50 [5]: 4.99 µM (active) and 6.92 µM (active); AC50 [3]: 19.2 µM (active) and 1.24 µM (active)

`CC(C)Oc1cc(-n2nc(C(C)(C)C)oc2=O)c(Cl)cc1Cl` was tested. Which AC50 [7] did it give?
Its AC50 is 9.82 µM (active).

Which results are given for `C=CCC1=C(C)[C@@H](OC(=O)[C@@H]2[C@@H](C=C(C)C)C2(C)C)CC1=O`?
AC50 [7]: 25 µM (active); outcome [12]: inactive

What does the source list for `CCCC1COC(Cn2cncn2)(c2ccc(Cl)cc2Cl)O1` (stereo unspecified)?
AC50 [7]: 14.4 µM (active); AC50 [2]: 8.68 µM (active)

For `CCc1nn(C)c(C(=O)NCc2ccc(C(C)(C)C)cc2)c1Cl`, which outcome [7] is on record?
The outcome was “inactive”.

`COc1cnc(OC)n2nc(NS(=O)(=O)c3c(OCC(F)F)cccc3C(F)(F)F)nc12` was tested. Which outcome [3] did it give?
The outcome was “inactive”.
